PubChem BioAssay (NCI)
Compounds without any hit were thinned out: in the full panel of roughly 83,000, 20% have a hit.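 Testing used 96-well plates and a 48-hour single-concentration exposure. Example: -40 means 40% of the starting cells died.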 Active and inactive are the calls of the source. How the source made its calls: active means growth percent below 10; inactive means the rest.

test system: HL-60(TB) leukemia; experiment: NCI-60 one-dose screen, 48 h (100 = growth as untreated, 0 = no growth, -100 = all killed); details: 10 µM unless noted

Structure (SMILES)	growth
COc1cc(/C=C/C(=O)c2ccc(Cl)cc2)ccc1Oc1nc(NCCO)nc(N2CCOCC2)n1	93.7% (inactive)
Cc1c(Nc2nnc(SCC(=O)Nc3sc4c(c3C#N)CCCC4)s2)c(=O)n(-c2ccccc2)n1C	108% (inactive)
CCC1=Cc2cc(OC)ccc2OC12C=Cc1cc(OC)ccc1O2 (stereo not given)	-1.93% (active)
N#Cc1c(-c2cccs2)cc(-c2cnccn2)nc1SCC(=O)N/N=C/c1cccs1	96.2% (inactive)
CCN1C(=S)N(c2ccccc2)C2NC(=O)N(/N=C/C=C/c3ccccc3OC)C21 (stereo not given)	64.2% (inactive)
CCCn1cnc2c(c1=N)C(c1ccc(F)cc1)c1sc3c(C)cccc3c1O2 (stereo not given)	-30.2% (active)
COc1ccc(CCN2C(=O)CSC2=S)cc1OC	62.4% (inactive)
c1cn2c(ccc3nc(-c4cn[nH]c4)c4c(c32)CCCC4)n1	73.8% (inactive)
CN1CCN(c2nc(-c3cnc4ccccc4n3)cc3ccccc23)CC1	-36.2% (active)
CC(=O)c1cc(C(=O)N2c3ccccc3Sc3ccccc32)n2ccc3ccccc3c12	9.89% (active)
COc1cc(/C=N/n2cnc3oc(-c4ccccc4)cc3c2=N)cc(CN2CCCC2)c1O	64.9% (inactive)
COc1ccc(-c2ccnc3c(C#N)c(Nc4ccccc4)nn23)cc1OC	71.1% (inactive)
Cc1cc2nc(C(Cl)Cl)nc(-c3ccco3)n2n1	-4.98% (active)
Cc1[nH]c(C(=O)Nc2ccccc2OCc2cccc(C(=O)NCCN)c2)cc1Cl	89.6% (inactive)
O=C(NCCCCCCNC(=O)c1c2c(nc3ccccc13)-c1cccnc1SC2)c1c2c(nc3ccccc13)-c1cccnc1SC2	24% (inactive)
O=C(Oc1ccc2ccc(=O)oc2c1)c1ccc(Cl)cc1	106% (inactive)
Cn1cc(-c2cc3ncnc(Nc4ccc(NC(=O)Nc5cc(C(C)(C)C)on5)cc4)c3s2)cn1	13.6% (inactive)
COc1ccc2[nH]cc(-c3csc4nc(-c5ccccc5)cn34)c2c1	13.9% (inactive)
CCOC(=O)C1=C(C)NC(C)=C(C(=O)OC(C)C)C1c1cccc(C#N)c1 (stereo not given)	93.1% (inactive)
NS(=O)(=O)c1ccc(Nc2nc(N/N=C/c3ccc4c(c3)OCO4)nc(Nc3ccccc3)n2)cc1	31.1% (inactive)

Structure (SMILES)	growth
COc1cc(-c2nc(-c3ccccc3)[nH]c2-c2ccnc(NCCCNS(=O)(=O)c3cccc(F)c3)n2)ccc1Cl	55.1% (inactive)
O=C(Nc1ccccc1)Nc1nc2ccc([N+](=O)[O-])cc2[nH]1	70.2% (inactive)
N#Cc1c(-c2cccs2)cc(-c2cnccn2)nc1SCC(=O)Nc1ccc(Br)cc1	107% (inactive)
CC1(C)CC[C@]2(C(=O)O)CC[C@]3(C)C(=CCC4[C@@]5(C)C[C@@H](O)[C@@H]6OC(c7cccc([N+](=O)[O-])c7)OC[C@@]6(C)C5CC[C@]43C)C2C1 (stereo not given in full)	42.5% (inactive)
CN1CCN(c2ccc(C(=O)Nc3cccc(-c4cn(-c5ccc(S(N)(=O)=O)cc5)nn4)c3)cc2C(F)(F)F)CC1	77% (inactive)
C#CCNC1CCC(c2csc(C#C)n2)=C1C (stereo not given)	90.6% (inactive)
O=C(CSc1nnc(-c2ccc(Cl)cc2)n1-c1ccccc1)Nc1ccc(Br)cc1	81.4% (inactive)
Cc1[nH]nc2ccc(-c3nc4cnc(N5CCN(C)CC5)cn4c3Nc3ccc(F)cc3Br)cc12	-29.6% (active)
Cc1nc(-c2cc3ccccc3oc2=O)ccc1C(=O)/C=C/c1ccccn1	32.9% (inactive)
COc1ccccc1N1CCN(C2=C(Cl)C(=O)c3ncccc3C2=O)CC1	12.5% (inactive)
Nc1nc(N)c2c(n1)NC(c1ccc(C(F)(F)F)cc1)CC(c1ccc(Nc3nc(NCCO)nc(N4CCOCC4)n3)cc1)=N2 (stereo not given)	21.4% (inactive)
COc1ccc(C2CC(c3cccc(Nc4nc(Cl)nc5cc(OC)c(OC)cc45)c3)=Nc3c(N)nc(N)nc3N2)cc1 (stereo not given)	47.4% (inactive)
C#C[C@]1(O)CC[C@H]2[C@@H]3CC=C4c5sc(Nc6cc(C)cc(C)c6)nc5CC[C@]4(C)[C@H]3CC[C@@]21C	-2.89% (active)
O=C1[C@H]2Cc3c([nH]c4ccccc34)[C@@H](c3ccc(Cl)cc3)N2C(=O)CN1C1CCN(Cc2c(Cl)cccc2Cl)CC1	108% (inactive)
[Cl][Ru].c1ccc(-c2cc(-c3ccccn3)nc(-c3ccccn3)c2)cc1.c1ccc(-c2ccnc3c2ccc2c(-c4ccccc4)ccnc23)cc1	-29.2% (active)
Cc1cccc(/C=C/c2nn3c(-c4ccco4)nnc3s2)c1	86.2% (inactive)
O=C1/C(=C/c2ccccc2[N+](=O)[O-])Oc2ccc(O)cc21	24.3% (inactive)
COc1ccc2sc(NC(=O)CCCCCCNC(=O)C(O)(O)C(F)(F)F)nc2c1	11.8% (inactive)
CCN(CC)CCOc1ccc(C(=C(C)c2ccc(OC)cc2)c2ccc(OCCN(CC)CC)cc2)cc1	-42.9% (active)
O=S(=O)(NCCNc1nccc(-n2cnc3ccccc32)n1)c1ccc(C(F)(F)F)cc1	73.8% (inactive)
